Screening results as filed in PubChem BioAssay.
HT1080 IDH1KD tx: HT-1080 IDH1 knockdown cell toxicity (counter line) | 2% of 360,000 active | Potency, µM (titrated, usually from 46.1 µM), for inactives: at the highest dose activity, negative = toxicity, hits mostly cytotoxic | HT-1080 IDH1 knockdown viability, ATP luminescence, 48 h | AID 686971;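 further: potency means the concentration at half of the fitted maximal effect; 0% = DMSO wells and -100% = cell-free medium wells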
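After a 2 h attachment period, IDH1KD HT-1080 cells took pin-transferred compound for 48 h at 37 °C; ATP-based luminescence after 10 min room-temperature reagent incubation reported viability.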
DT40 TDP1 no CPT: qHTS for Inhibitors of human tyrosyl-DNA phosphodiesterase 1 (TDP1): qHTS in cells in absence of CPT | DT40 Tdp1-/- hTDP1 cells, no CPT, ATP luminescence, 48 h | Potency, µM (series often up to 46.2 µM), for inactives: top-dose activity change, negative = growth inhibition, hits mostly inhibitors | 15% of 420,000 active | AID 686978, 2013; further: potency means the concentration at half of the fitted maximal effect; nearly all actives have a fitted effect of over 55% in size
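Readout: luminescence from CellTiter-Glo after 30 min in the dark at RT. Cells: DT40 Tdp1-/- with stable hTDP1, 400/well. Exposure: compounds alone, ≥48 hr, 37 °C.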
HT1080NT lethal: kills 2HG-producing HT-1080-NT fibrosarcoma cells. HT-1080-NT fibrosarcoma viability, CellTiter-Glo ATP luminescence, 48 h. Potency, µM (titrated, usually from 46.1 µM), without a hit: at the top dose activity, negative = less viability, hits mostly cytotoxic. 1.6% of 360,000 active. AID 686970;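 further: NT is the 2HG producing partner of a matched IDH1 knockdown line; potency means the concentration at half of the fitted maximal effect; 0% = DMSO-treated cells and -100% = media-only wells without cells; nearly all actives have a fitted effect of over 55% in size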
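Toxicity toward the 2HG-producing NT line was scored as %Activity, normalised to DMSO and no-cell wells, from CellTiter-Glo luminescence after 48 hours' treatment.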
TDP1 cell CPT: growth inhibition of DT40 Tdp1-/-;hTDP1 cells with camptothecin (screen for TDP1 inhibitors) | Potency, µM (doses to about 46.2 µM), inactives show top-dose activity change, negative = growth inhibition, usual class: inhibitors | chicken DT40 Tdp1-/-;hTDP1 cells + 20 nM CPT, ATP luminescence, 48 h | 12% of 420,000 active | AID 686979; further: potency means the concentration at half of the fitted maximal effect; nearly all actives have a fitted effect of over 55% in size
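Cell growth measured by CellTiter-Glo luminescence after a minimum 48 h, 37 C compound exposure with 20 nM CPT in Tdp1-knockout DT40 cells stably expressing hTDP1, seeded 400/well; qHTS titration format.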
IL1B secr inh: inflammasome signaling inhibition, IL-1 beta readout; 4.7% of 360,000 active; AID 743279; activity change, % at 57.5 µM; THP-1 LPS/ATP IL-1B secretion, AlphaLISA, 16 h; hits give low values; in the data active means activity change below about -50%; inconclusive means mostly about -30% to -49%
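THP-1 cells pretreated 1 hr with compounds (up to 57.5 uM final), then stimulated with LPS (250 ng/mL final) plus ATP (1.25 mM final); secreted IL-1B measured by AlphaLISA after 16 hr, decreased signal indicating inhibition.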
* hit, by the source's call. The list is not random: actives were taken first. Their share in the collection is about 19%. Unless noted, the call rests on the fitted dose curve; in most records, active means well fitted curve in the direction sought with a large enough effect; inconclusive means small, poorly fitted or top-dose-only effect, or another doubt; inactive means no such curve, though single readings can be large; an effect the other way counts as inactive or inconclusive. Unless noted, on the % scale 0 is the no-effect control and ±100 the full control effect.

`Cc1cc2nc(-c3cccc(Br)c3)c(CC3CCCCC3)n2c(C)c1Br` gave HT1080 IDH1KD tx -15%, DT40 TDP1 no CPT inconclusive, HT1080NT lethal 3%, TDP1 cell CPT -24% and IL1B secr inh 0.
Screening Nc1nc(CCl)nc(Nc2ccc3ccccc3c2)n1 returned HT1080 IDH1KD tx 8.2µM*, DT40 TDP1 no CPT 15µM*, HT1080NT lethal 2.1µM*, TDP1 cell CPT 12µM* and IL1B secr inh -99*.
Screening Cc1cccc(C)c1NC(=O)C(C1CC1)n1c(-c2ccc(C(F)(F)F)cc2)nc2ccccc21 (configuration not stated) returned HT1080 IDH1KD tx -13%, DT40 TDP1 no CPT 18µM*, HT1080NT lethal -22%, TDP1 cell CPT inconclusive and IL1B secr inh 0.
`O=C(NCc1ccccc1C(F)(F)F)C1CC(c2ccccc2[N+](=O)[O-])=NO1` (configuration not stated) gave HT1080 IDH1KD tx -2%, DT40 TDP1 no CPT -32%, HT1080NT lethal 4%, TDP1 cell CPT -22% and IL1B secr inh 0.
Screening CN(C)CCN[C@H]1CCC2C3CC=C4C[C@@H](O)CC[C@]4(C)C3CC[C@@]21C (some centres not stated) returned HT1080 IDH1KD tx -1%, DT40 TDP1 no CPT 3.3µM*, HT1080NT lethal -7%, TDP1 cell CPT 5.8µM* and IL1B secr inh 5.
Screening CC(OC(=O)c1ccccn1)C(=O)Nc1nc(-c2ccc(F)c(F)c2)cs1 (configuration not stated) returned HT1080 IDH1KD tx 6%, DT40 TDP1 no CPT 23µM*, HT1080NT lethal 4%, TDP1 cell CPT 26µM* and IL1B secr inh inconclusive.
`COc1ccc(CN2CC(=O)N(c3ccccc3C)C2=S)cc1OC` gave HT1080 IDH1KD tx -20%, DT40 TDP1 no CPT inconclusive, HT1080NT lethal -19%, TDP1 cell CPT -35% and IL1B secr inh 22.
COCCNC(=S)N/N=C(\C)c1ccccc1O was read as HT1080 IDH1KD tx 9%, DT40 TDP1 no CPT 0.082µM*, HT1080NT lethal 10%, TDP1 cell CPT 0.026µM* and IL1B secr inh inconclusive.
For C=CCNc1nc2c(c(=O)[nH]c(=O)n2C)n1CCCc1ccccc1 the results were HT1080 IDH1KD tx 5%, DT40 TDP1 no CPT -13%, HT1080NT lethal -1%, TDP1 cell CPT -26% and IL1B secr inh -26.
`O=C(CNC(=O)C1CCCCC1)OCc1ccccc1` gave DT40 TDP1 no CPT 1% and TDP1 cell CPT 19%.
Screening Cc1ccccc1N(C)C(=O)C1CCCN(c2ncnc3c2nc2n3CCCCC2)C1 (configuration not stated) returned HT1080 IDH1KD tx 12%, DT40 TDP1 no CPT 23µM*, HT1080NT lethal 12%, TDP1 cell CPT inconclusive and IL1B secr inh 31.
Screening CCC(Oc1ccccc1)C(=O)Nc1ncc([N+](=O)[O-])s1 (configuration not stated) returned HT1080 IDH1KD tx -5%, DT40 TDP1 no CPT inconclusive, HT1080NT lethal -11%, TDP1 cell CPT inconclusive and IL1B secr inh 3.
`Cc1ccc(C(=O)NNC(=O)CSc2nnc(C(C)C)n2C)cc1` gave HT1080 IDH1KD tx 19%, DT40 TDP1 no CPT 3%, HT1080NT lethal 9%, TDP1 cell CPT -3% and IL1B secr inh 10.
For CC1(C)CC(=O)C=C(Nc2ccc(Br)cc2F)C1 the results were HT1080 IDH1KD tx -6%, DT40 TDP1 no CPT -19%, HT1080NT lethal 1%, TDP1 cell CPT -26% and IL1B secr inh -81*.
COc1cc(NC(=O)CN2Cc3ccccc3C2=O)cc(OC)c1OC was read as DT40 TDP1 no CPT -27% and TDP1 cell CPT -15%.
For C=CCOc1ccc(CN(C)C(=O)CNC(=O)c2ccc(-c3ccccc3)cc2)cc1 the results were HT1080 IDH1KD tx inconclusive, DT40 TDP1 no CPT 21µM*, HT1080NT lethal -26%, TDP1 cell CPT inconclusive and IL1B secr inh -8.
